The campaign covered roughly 5,500 compounds. About 2,000 (36%) were called active. Roughly 18% stayed inconclusive and do not appear here. Rule as the data show it: active = normalized growth mostly below about 0.91 (no sharp cut-off); inconclusive = no clear call, values can overlap the other calls; inactive = mostly above about 0.92. The list shows a part of the results.
Experiment: chemical genetic growth profiling, strain panel (AID 1159580);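 also: tested at 20 µM; growth read once vehicle control cultures reached saturation at 30 °C; 1 = growth at the plate median or of vehicle wells; lower values mean less growth of the strain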
Details: S. cerevisiae deletion strains, growth OD

Measured: normalized growth

O=C1c2ccc(O)c(O)c2C(=O)c2c(O)ccc(O)c21
active: locus YAL021C, strain ccr4, stronger effect = lower value 0.241 | locus YAL026C, strain drs2, stronger effect = lower value 0.376 | locus YAL030W, strain snc1, stronger effect = lower value 0.69 | locus YBL061C, strain skt5, stronger effect = lower value 0.548 | locus YBR009C, strain hhf1, stronger effect = lower value 0.667 | locus YBR023C, strain chs3, stronger effect = lower value 0.479 | locus YBR171W, strain sec66, stronger effect = lower value 0.753 | locus YBR231C, strain swc5, stronger effect = lower value 0.479 | locus YBR279W, strain paf1, stronger effect = lower value 0.838 | locus YCL011C, strain gbp2, stronger effect = lower value 0.67 | locus YCL016C, strain dcc1, stronger effect = lower value 0.695 | locus YCL069W, strain vba3, stronger effect = lower value 0.751 | locus YCR088W, strain abp1, stronger effect = lower value 0.781 | locus YDL005C, strain med2, stronger effect = lower value 0.879 | locus YDL040C, strain nat1, stronger effect = lower value 0.795 | locus YDR001C, strain nth1, stronger effect = lower value 0.787 | locus YDR069C, strain doa4, stronger effect = lower value 0.399 | locus YDR137W, strain rgp1, stronger effect = lower value 0.255 | locus YDR159W, strain sac3, stronger effect = lower value 0.789 | locus YDR297W, strain sur2, stronger effect = lower value 0.697 | locus YDR334W, strain swr1, stronger effect = lower value 0.424 | locus YDR335W, strain msn5, stronger effect = lower value 0.737 | locus YDR392W, strain spt3, stronger effect = lower value 0.567 | locus YEL003W, strain gim4, stronger effect = lower value 0.675 | locus YEL037C, strain rad23, stronger effect = lower value 0.734 | locus YEL061C, strain CIN8 (second series), stronger effect = lower value 0.814 | locus YER015W, strain faa2, stronger effect = lower value 0.493 | locus YER016W, strain bim1, stronger effect = lower value 0.705 | locus YER111C, strain swi4, stronger effect = lower value 0.708 | locus YER155C, strain BEM2 (second series), stronger effect = lower value 0.696 | locus YFR010W, strain ubp6, stronger effect = lower value 0.539 | locus YGL167C, strain pmr1, stronger effect = lower value 0.814 | locus YGL173C, strain kem1, stronger effect = lower value 0.286 | locus YGL227W, strain vid30, stronger effect = lower value 0.83 | locus YGL240W, strain doc1, stronger effect = lower value 0.667 | locus YGL253W, strain hxk2, stronger effect = lower value 0.638 | locus YHR027C, strain rpn1, stronger effect = lower value 0.401 | locus YHR142W, strain chs7, stronger effect = lower value 0.451 | locus YJL092W, strain hpr5, stronger effect = lower value 0.774 | locus YJL095W, strain BCK1 (second series), stronger effect = lower value 0.236 | locus YJL115W, strain asf1, stronger effect = lower value 0.816 | locus YJL129C, strain trk1, stronger effect = lower value 0.52 | locus YJL154C, strain vps35, stronger effect = lower value 0.782 | locus YJL164C, strain tpk1, stronger effect = lower value 0.545 | locus YJL166W, strain qcr8, stronger effect = lower value 0.596 | locus YKL160W, strain elf1, stronger effect = lower value 0.869 | locus YKR026C, strain gcn3, stronger effect = lower value 0.81 | locus YKR091W, strain srl3, stronger effect = lower value 0.757 | locus YLL001W, strain dnm1, stronger effect = lower value 0.722 | locus YLL026W, stronger effect = lower value 0.758 | locus YLL041C, strain sdh2, stronger effect = lower value 0.765 | locus YLR027C, strain aat2, stronger effect = lower value 0.751 | locus YLR221C, strain rsa3, stronger effect = lower value 0.668 | locus YLR258W, strain gsy2, stronger effect = lower value 0.685 | locus YLR262C, strain YPT6 (second series), stronger effect = lower value 0.185 | locus YLR320W, strain mms22, stronger effect = lower value 0.515 | locus YLR342W, strain FKS1, stronger effect = lower value 0.532 | locus YLR357W, strain rsc2, stronger effect = lower value 0.563 | locus YLR370C, strain arc18, stronger effect = lower value 0.577 | locus YLR384C, strain iki3, stronger effect = lower value 0.731 | locus YML120C, strain ndi1, stronger effect = lower value 0.768 | locus YMR058W, strain fet3, stronger effect = lower value 0.459 | locus YMR125W, strain sto1, stronger effect = lower value 0.803 | locus YMR129W, stronger effect = lower value 0.756 | locus YMR205C, strain PFK2, stronger effect = lower value 0.522 | locus YMR231W, strain pep5, stronger effect = lower value 0.641 | locus YNL071W, strain lat1, stronger effect = lower value 0.748 | locus YNL209W, strain ssb2, stronger effect = lower value 0.29 | locus YNL248C, strain rpa49, stronger effect = lower value 0.66 | locus YNL322C, strain KRE1 (second series), stronger effect = lower value 0.812 | locus YNR049C, strain mso1, stronger effect = lower value 0.785 | locus YOR001W, strain rrp6, stronger effect = lower value 0.683 | locus YOR070C, strain gyp1, stronger effect = lower value 0.71 | locus YOR080W, strain dia2, stronger effect = lower value 0.759 | locus YOR083W, strain WHI5, stronger effect = lower value 0.57 | locus YOR106W, strain vam3, stronger effect = lower value 0.307 | locus YOR265W, strain rbl2, stronger effect = lower value 0.683 | locus YOR270C, strain vph1, stronger effect = lower value 0.387 | locus YOR290C, strain snf2, stronger effect = lower value 0.578 | locus YPL051W, strain arl3, stronger effect = lower value 0.416 | locus YPL078C, strain atp4, stronger effect = lower value 0.76 | locus YPL106C, strain sse1, stronger effect = lower value 0.536 | locus YPL240C, strain hsp82, stronger effect = lower value 0.74
inactive: locus YBR021W, strain FUR4, stronger effect = lower value 1.01 | locus YBR229C, strain ROT2, stronger effect = lower value 1.01 | locus YCL029C, strain bik1, stronger effect = lower value 1 | locus YDL035C, strain GPR1, stronger effect = lower value 1.03 | locus YDL074C, strain BRE1, stronger effect = lower value 1 | locus YDL101C, strain DUN1, stronger effect = lower value 1.01 | locus YDL185W, strain tfp1, stronger effect = lower value 1.01 | locus YDL192W, strain arf1, stronger effect = lower value 0.99 | locus YDR101C, strain arx1, stronger effect = lower value 1.01 | locus YDR162C, strain NBP2, stronger effect = lower value 1.03 | locus YDR195W, strain ref2 0.873 | locus YDR318W, strain mcm21, stronger effect = lower value 0.992 | locus YDR388W, stronger effect = lower value 0.997 | locus YDR502C, strain sam2, stronger effect = lower value 0.991 | locus YEL061C, strain CIN8, stronger effect = lower value 1 | locus YER110C, stronger effect = lower value 0.991 | locus YER155C, strain BEM2, stronger effect = lower value 1 | locus YER167W, strain BCK2, stronger effect = lower value 1.02 | locus YGL078C, strain dbp3, stronger effect = lower value 0.982 | locus YGL086W, strain mad1, stronger effect = lower value 0.989 | locus YGL248W, strain PDE1, stronger effect = lower value 1 | locus YGR078C, strain PAC10, stronger effect = lower value 1.01 | locus YGR135W, strain pre9, stronger effect = lower value 0.991 | locus YGR252W, strain gcn5, stronger effect = lower value 0.977 | locus YHR013C, strain ard1, stronger effect = lower value 0.953 | locus YHR030C, strain SLT2, stronger effect = lower value 1.01 | locus YHR079C, strain IRE1 (second series), stronger effect = lower value 0.991 | locus YHR094C, strain hxt1, stronger effect = lower value 0.995 | locus YHR129C, strain ARP1, stronger effect = lower value 1.01 | locus YHR200W, strain rpn10, stronger effect = lower value 0.998 | locus YIL066C, strain RNR3, stronger effect = lower value 1.03 | locus YIL073C, strain SPO22, stronger effect = lower value 1.01 | locus YIL125W, strain kgd1, stronger effect = lower value 0.992 | locus YIR030C, strain dcg1, stronger effect = lower value 0.988 | locus YJL095W, strain BCK1, stronger effect = lower value 0.998 | locus YJL134W, strain LCB3, stronger effect = lower value 1.01 | locus YJL168C, strain set2, stronger effect = lower value 0.988 | locus YJL187C, strain SWE1 (second series), stronger effect = lower value 1.01 | locus YJR043C, strain POL32, stronger effect = lower value 1.03 | locus YKL009W, strain mrt4, stronger effect = lower value 0.978 | locus YKL068W, stronger effect = lower value 0.992 | locus YKL085W, strain MDH1 (second series), stronger effect = lower value 0.99 | locus YKL085W, strain MDH1, stronger effect = lower value 0.99 | locus YKL190W, strain CNB1, stronger effect = lower value 1.01 | locus YKR001C, strain vps1, stronger effect = lower value 0.985 | locus YLR039C, strain RIC1, stronger effect = lower value 1.03 | locus YLR058C, strain SHM2, stronger effect = lower value 1.01 | locus YLR102C, strain apc9, stronger effect = lower value 0.991 | locus YLR262C, strain YPT6, stronger effect = lower value 1.09 | locus YLR268W, strain sec22, stronger effect = lower value 1.01 | locus YLR330W, strain CHS5, stronger effect = lower value 1.01 | locus YLR342W, strain FKS1 (second series), stronger effect = lower value 1.02 | locus YLR371W, strain rom2, stronger effect = lower value 0.986 | locus YLR418C, strain cdc73, stronger effect = lower value 0.978 | locus YML016C, strain PPZ1, stronger effect = lower value 1.01 | locus YML032C, strain rad52, stronger effect = lower value 1.01 | locus YML124C, strain tub3, stronger effect = lower value 0.988 | locus YMR078C, strain ctf18, stronger effect = lower value 0.996 | locus YMR223W, strain ubp8, stronger effect = lower value 0.998 | locus YMR307W, strain GAS1, stronger effect = lower value 1.07 | locus YNL067W, strain RPL9B, stronger effect = lower value 0.997 | locus YNL128W, strain TEP1, stronger effect = lower value 1.01 | locus YNL153C, strain GIM3, stronger effect = lower value 0.998 | locus YNL233W, strain BNI4, stronger effect = lower value 1.01 | locus YNL250W, strain rad50, stronger effect = lower value 0.998 | locus YNL271C, strain bni1, stronger effect = lower value 0.994 | locus YNL298W, strain CLA4, stronger effect = lower value 0.994 | locus YNL307C, strain MCK1, stronger effect = lower value 0.994 | locus YNR052C, strain pop2, stronger effect = lower value 0.993 | locus YOL012C, strain htz1 0.902 | locus YOL147C, strain pex11, stronger effect = lower value 0.998 | locus YOR061W, strain CKA2, stronger effect = lower value 1.02 | locus YOR069W, strain VPS5, stronger effect = lower value 1.01 | locus YOR136W, strain idh2, stronger effect = lower value 1.02 | locus YOR144C, strain elg1, stronger effect = lower value 0.991 | locus YOR184W, strain ser1, stronger effect = lower value 0.995 | locus YOR316C, strain cot1, stronger effect = lower value 0.996 | locus YPL241C, strain CIN2, stronger effect = lower value 1.01 | locus YPR119W, strain clb2, stronger effect = lower value 0.989 | locus YPR141C, strain kar3, stronger effect = lower value 0.991 | locus YPR163C, strain tif3, stronger effect = lower value 1.01 | locus YPR167C, strain met16, stronger effect = lower value 0.989 | strain wtn01, stronger effect = lower value 1.01
